Compound activity (PubChem BioAssay)
LYPLA1 counter – LYPLA1 inhibitors, primary screen, counter-screen for PME1 inhibitor project, biochemical, fluorescence polarization, FP-Rh probe ABPP; recombinant LYPLA1; inhibition, % at 5.9 µM; actives 0.16% (n = 320,000); AID 2174, 2009;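 active = inhibition above the mean of all tested compounds plus 3 SD, set per campaign, cut at about 14% in these data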;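 also: inhibitors block serine hydrolase probe labeling of LYPLA1 so polarization falls; 0% = enzyme with DMSO and 100% = wells lacking LYPLA1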
Target sequence (O75608 whole entry, looked up): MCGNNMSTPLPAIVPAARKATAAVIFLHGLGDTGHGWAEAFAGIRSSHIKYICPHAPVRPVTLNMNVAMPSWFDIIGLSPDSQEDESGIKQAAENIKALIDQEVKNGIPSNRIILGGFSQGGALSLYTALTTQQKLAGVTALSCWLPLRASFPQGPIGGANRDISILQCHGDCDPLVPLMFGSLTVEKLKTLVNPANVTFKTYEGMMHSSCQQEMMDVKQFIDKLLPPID
Fam108B counter – mouse Fam108B serine hydrolase inhibitors, primary screen, counter-screen for RBBP9 inhibitor project, biochemical, fluorescence polarization | recombinant Fam108B, FP-Rh probe fluorescence polarization | AID 1947, 2009 | inhibition, % at 9.51 µM | actives 0.33% (n = 300,000);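 active = inhibition above the screen mean inhibition plus 3 SD, computed separately per campaign, cut at about 18% in these data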;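 also: inhibitors lower polarization as less probe binds the enzyme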
PME-1 primary – PME-1 inhibitors via competitive probe labeling, primary screen, biochemical, fluorescence polarization, FP-Rh probe, HTS; recombinant PME-1; inhibition, % at 5.9 µM; actives 0.53% (n = 320,000);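 active = inhibition above the campaign mean of all compounds plus 3 SD, cut at about 26% in these data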;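 also: competitive labeling of PME-1 active site by serine hydrolase directed probe; 0% = PME-1 with DMSO and 100% = wells lacking PME-1 enzyme; inhibitors block probe labeling so polarization falls and inhibition rises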
Target sequence (Q9Y570 whole entry, looked up): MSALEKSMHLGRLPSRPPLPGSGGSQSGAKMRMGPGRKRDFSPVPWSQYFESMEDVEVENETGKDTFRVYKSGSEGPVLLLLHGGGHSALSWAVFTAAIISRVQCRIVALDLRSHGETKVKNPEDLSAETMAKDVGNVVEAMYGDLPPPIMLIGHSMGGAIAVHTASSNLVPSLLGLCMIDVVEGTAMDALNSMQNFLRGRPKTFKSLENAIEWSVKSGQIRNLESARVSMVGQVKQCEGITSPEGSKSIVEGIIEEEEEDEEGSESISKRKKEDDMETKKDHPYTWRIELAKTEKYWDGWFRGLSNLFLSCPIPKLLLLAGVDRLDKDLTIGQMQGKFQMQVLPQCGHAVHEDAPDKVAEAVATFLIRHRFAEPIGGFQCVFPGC
GSTO1 counter – inhibitors of recombinant GSTO1, primary screen, counter-screen for RBBP9 inhibitor project, biochemical, fluorescence polarization; Glutathione S-transferase omega-1 (Homo sapiens), P78417; activity-based probe fluorescence polarization; inhibition, % at 5.96 µM; actives 1.1% (n = 300,000);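 active = inhibition above the campaign mean inhibition plus 3 SD, cut at about 35% in these data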;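 also: 0% = GSTO1-1 with DMSO and 100% = wells lacking GSTO1-1 enzyme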
LYPLA2 inh – LYPLA2 inhibitors, primary screen, counter-screen for PME1 inhibitor project, biochemical, fluorescence polarization, FP-Rh probe ABPP. Acyl-protein thioesterase 2 (Homo sapiens), O95372. recombinant LYPLA2. inhibition, % at 5.9 µM. actives 0.38% (n = 320,000);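 active = inhibition above the screen-wide mean plus 3 SD, limit set per campaign, cut at about 26% in these data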;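 also: 0% = LYPLA2 with DMSO and 100% = wells lacking LYPLA2 enzyme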
PAD4 inh – human PAD4 inhibitors, primary screen, biochemical, fluorescence polarization, 1536-well format; Protein-arginine deiminase type-4 (Homo sapiens), Q9UM07; recombinant PAD4, RCA probe fluorescence polarization; inhibition, % at 6.36 µM; actives 0.41% (n = 330,000); AID 485272, 2010;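 active = percent inhibition above a cutoff equal to the mean of all tested compounds plus 3 SD, cut at about 15% in these data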;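 also: 0% = PAD4 with RCA probe and DMSO and 100% = probe without PAD4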
Fam108b inh conf – mouse Fam108b serine hydrolase inhibitors, confirmation, counter-screen for RBBP9 inhibitor project, biochemical, fluorescence polarization, triplicate; inhibition, % at 9.51 µM; actives 44% (n = 930); shares compounds with Fam108B counter; recombinant Fam108b, FP-Rh probe fluorescence polarization;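 active = inhibition above a limit from the primary screen, the mean over all compounds plus 3 SD, cut at about 19% in these data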;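 also: 0% = median of active Fam108b wells and 100% = catalytically dead S170A mutant; inhibitors free the probe so polarization falls as inhibition rises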
Fam108b inh – inhibition of mouse Fam108b by HTS hits, late-stage follow-up, biochemical, gel-based ABPP, soluble recombinant form. shares compounds with Fam108B counter. fluorophosphonate probe. inhibition, % at 20 µM. actives 44% (n = 260); in the data active = inhibition above about 40%
GSTO1 inh conf – GSTO1 inhibitor hit confirmation, counter-screen for RBBP9 inhibitor project, biochemical, fluorescence polarization, triplicate; shares compounds with GSTO1 counter; recombinant GSTO1, probe fluorescence polarization; actives 54% (n = 2,400); AID 2176, 2009; inhibition, % at 5.96 µM;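 active = inhibition above the primary screen's cutoff, its mean inhibition plus 3 SD, cut at about 35% in these data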;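 also: loss of polarization as inhibitors block binding of rhodamine sulfonate ester activity probe; 0% = GSTO1 with DMSO and 100% = wells lacking GSTO1 enzyme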
LYPLA1 confirm – LYPLA1 inhibitors, retest, confirmation, counter-screen for PME1 inhibitor project, biochemical, fluorescence polarization, FP-Rh probe ABPP | shares compounds with LYPLA1 counter | recombinant LYPLA1 | inhibition, % at 5.9 µM | actives 69% (n = 480);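 active = mean inhibition across replicates above the hit cutoff set in the primary screen, cut at about 15% in these data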;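 also: loss of FP-Rh probe labeling of LYPLA1 seen as lower polarization; 0% = LYPLA1 with DMSO and 100% = wells lacking LYPLA1 enzyme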
Numbers without * were called inactive; / = no result shown. The list is not random: actives were taken first. Their share in the collection is about 1.8%.

SMILES | LYPLA1 counter | Fam108B counter | PME-1 primary | GSTO1 counter | LYPLA2 inh | PAD4 inh | Fam108b inh conf | GSTO1 inh conf | others
O=C(NC1CCN(CC(=O)N(c2ccccc2)c2ccccc2)CC1)c1ccc([N+](=O)[O-])cc1 | 0 | -2 | 0 | 6 | -6 | 0 | / | /
c1coc(-c2nc(-c3ccco3)c(-c3ccco3)nc2-c2ccco2)c1 | -15 | 71* | 4 | 80* | -1 | 45* | 10 | 37*
CCn1nc([N+](=O)[O-])c(C(C#N)c2nc3cc(C(F)(F)F)ccc3s2)c(Cl)c1=O (stereo unspecified) | 1 | 43* | 56* | 51* | 17 | 14 | 38* | 51* | Fam108b inh=65*
O=C(CCN1C(=O)/C(=C\c2ccccc2F)SC1=S)N1CCCCC1 | 2 | 3 | 3 | 47* | 3 | -5 | / | 11
O=c1ccnc(Nc2ccc([N+](=O)[O-])cc2)[nH]1 | 2 | -2 | 0 | 4 | 0 | 1 | / | /
Cc1ccc(N2CCC(N3CCN(C4CCCCC4)C(CCO)C3)CC2)cc1 (stereo unspecified) | 2 | -1 | 4 | 5 | -2 | 1 | / | /
COc1cc(C(=O)NCCCc2ccccc2)cc(OC)c1OC | 1 | -2 | 1 | 0 | 1 | -6 | / | /
Cc1ccc2nc(N3CCN(CCO)CC3)nc(-c3ccccc3)c2c1 | 0 | 0 | 3 | 43* | 2 | 1 | / | 25
O=C1C(=O)c2ccc(-c3ccccc3)cc2-c2ccccc21 | -4 | 54* | 16 | 87* | 14 | -3 | 69* | 91* | Fam108b inh=15
O=C(CSc1nnc(Nc2ccccc2F)s1)NC1CC1 | 3 | / | -3 | / | 2 | 1 | / | /
Cc1cccc(C)c1NC(=O)CSc1nnc(-c2ccco2)c(-c2ccco2)n1 | -8 | 26* | 0 | 58* | -2 | -4 | 14 | 40*
O=S(=O)(c1cc(O)ccc1O)c1cccc2c(S(=O)(=O)c3cc(O)ccc3O)cccc12 | -10 | 36* | 14 | 64* | -3 | -4 | 32* | 13 | Fam108b inh=55*
N#Cc1ccccc1S(=O)(=O)c1ccccc1C(=O)Nc1ccccc1 | -16 | 4 | 0 | 9 | -3 | -4 | / | /
COc1ccc(Cc2nnc(NS(=O)(=O)c3ccc(Cl)cc3)s2)cc1OC | -2 | -3 | -7 | -11 | -9 | -5 | / | /
CC(=O)c1ccc(NC(=O)c2ccc3nc(-c4ccco4)c(-c4ccco4)nc3c2)cc1 | -22 | 40* | 5 | 68* | -9 | -16 | 29* | 29
Cc1c2ccccc2nc2c(F)c(NCCO)c(F)c(F)c12 | 3 | 19* | 4 | 62* | 8 | 11 | 4 | 13
COc1cc(OC)cc(-c2c(-c3cccs3)c3cc(-c4ccc(CN5CCOCC5)cc4)ccc3n2C)c1 | / | / | / | / | / | -4 | / | /
NC(=O)c1ccc(N=C2C(=O)Nc3ccc([N+](=O)[O-])cc32)cc1 | 1 | 24* | 3 | 71* | 9 | -2 | 4 | 30
c1ccc(Cn2c[n+](Cc3ccccc3)c3ccccc32)cc1 | 0 | 3 | 1 | 21 | 5 | 2 | / | /
O=C(CCCn1c(SCc2cc(=O)n3cc(Cl)ccc3n2)nc2ccccc2c1=O)NCC1CCCO1 (stereo unspecified) | 1 | 2 | -3 | 5 | -7 | -2 | / | /
O=C(NCc1ccccc1)c1ccc2nc(-c3ccco3)c(-c3ccco3)nc2c1 | -17 | 19* | 16 | 67* | -5 | -13 | 18 | 24
CCCCN(C(=O)c1nn(C)c(=O)c2ccccc12)c1c(N)n(CC(C)C)c(=O)[nH]c1=O | -2 | / | -6 | / | -4 | 2 | / | /
O=C(O)c1ccccc1N/N=C/c1cc(Br)cc(Br)c1O | 29* | 27* | 49* | 23 | 12 | -4 | 19* | / | LYPLA1 confirm=23*
O=C(NCCO)Nc1ccc2nc(-c3ccco3)c(-c3ccco3)nc2c1 | -7 | 68* | 25 | 65* | 4 | 18* | 45* | 42* | Fam108b inh=0
O=C(Nc1cccc(-c2csc(Nc3cccc(C(F)(F)F)c3)n2)c1)c1cc([N+](=O)[O-])cc(C(F)(F)F)c1 | -7 | 19* | 2 | -1 | -10 | -2 | 2 | /
SMILES | LYPLA1 counter | Fam108B counter | PME-1 primary | GSTO1 counter | LYPLA2 inh | PAD4 inh | Fam108b inh conf | GSTO1 inh conf | others
CC(C)CNC(=O)c1cccc(NC(=O)C(C)C)c1 | -1 | 1 | -3 | 5 | 2 | -2 | / | /
O=C(Nc1ccccc1)c1ccc2nc(-c3ccco3)c(-c3ccco3)nc2c1 | -22 | 48* | 8 | 57* | -14 | -19 | 8 | 13
Cn1c2ccccc2c2cc(/C=N/NC(=O)c3ccccc3F)ccc21 | -9 | -1 | 5 | -13 | -12 | -10 | / | /
CCN(CC(=O)NC1CCS(=O)(=O)C1)S(=O)(=O)c1ccccc1Cl (stereo unspecified) | 2 | 3 | 5 | 1 | 5 | 1 | / | /
Nc1cc(C(=O)OCC(=O)Nc2ccc(N3CCOCC3)cc2)ccc1Cl | 0 | / | 5 | / | -1 | -5 | / | /
COC(=O)c1ccc(=O)c2nc3/c(=C/O)c(O)cc(=O)c3[nH]c12 | -5 | 33* | 14 | 75* | 4 | 14 | 49* | 71*
CCOc1ccc(C(C(=O)NCC2CCCO2)N(Cc2cccs2)C(=O)c2snc(C(N)=O)c2N)cc1 (stereo unspecified) | -1 | -1 | -3 | 3 | -5 | -3 | / | /
CC(=O)Nc1ccc(Nc2ccc3c4c(cc(=O)n3C)-c3ccccc3C(=O)c24)cc1 | 4 | 5 | 4 | 14 | 9 | 3 | / | /
CC(C)C(=O)Nc1nnc(CCN2CCOCC2)s1 | -1 | -4 | -3 | -8 | -6 | 1 | / | /
O=S(=O)(c1ccc2nc(-c3ccco3)c(-c3ccco3)nc2c1)N1CCOCC1 | -3 | 19* | 12 | 48* | 2 | -5 | 12 | 21
